We go through 8 compounds from PubChem BioAssay (NCI).

The panel holds about 83,000 compounds, 20% with a hit somewhere; the sample as a whole holds those more often.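 Interpretation: 100, growth as untreated; towards 0, rising growth inhibition; 0, no net growth; 0 to -100, cell death. Compounds scoring below 10 were considered active.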 Values without a mark were called inactive. Active and inactive are the calls of the source.

Test in all cases: NCI-60 one-dose screen, 48 h (100 = growth as untreated, 0 = no growth, -100 = all killed)
Common to all, as to conditions: 10 µM unless noted

The test system of test [1] is NCI-H23 lung.
Test [2] concerns NCI-H226 lung.
Test [3] relates to NCI-H322M lung.
The test system of test [4] is HOP-62 NSCLC.
The subject of test [5] is NCI-H460 lung.
Test [6] relates to HOP-92 NSCLC.
For test [7], the system named is NCI-H522 lung.
Test [8] has as its system A549/ATCC NSCLC.
In test [9] the test system is 786-0 renal.
The subject of test [10] is COLO 205 colon.
Test [11] deals with DU-145 prostate.
Test [12] deals with K-562 leukemia.
Test [13] concerns MALME-3M melanoma.
Test [14] deals with MDA-MB-231 breast.
For test [15], the system named is RXF 393 renal.
Test [16] concerns SF-268 CNS.
Test [17] concerns SF-295 CNS.
The subject of test [18] is SF-539 CNS.
Test [19] relates to UACC-257 melanoma.
In test [20] the test system is M14 melanoma.

In the case of `CC(CO)NC1CCCCC1` (centres undefined), the growth in test [1] is 103%; in test [2], 119%; in test [3] it was 102%; in [4], 102%; in test [5] it was 108%; in test [6], 78%. Also, the growth in test [7] is 103%; in test [8], 102%; in test [9] it was 100%; in test [10] it was 113%; in test [11], 105%; in [12], 104%. Besides, the growth is 103% in test [13]; 91.2% in test [14]; 114% in test [15]; 108% in test [16]; 113% in [17]; 91.8% in [18]. Moreover, the growth in test [19] is 104%.
As to `COC(=O)[C@@H](C)C[C@H](Cc1ccccc1)NC(=O)c1csc([C@@H](C[C@H](C(C)C)N(C)C(=O)[C@@H](NC(=O)[C@H]2CCCCN2C)c2ccc(F)cc2)OC(C)=O)n1`, the growth is 25.6% in test [1]; 29.4% in [2]; 37.4% in [3]; 3.87% (active) in [4]; 3.62% (active) in test [5]; 4.81% (active) in test [6]. Also, the growth is -2.85% (active) in test [7]; 13.9% in test [8]; 15.7% in test [9]; -53.8% (active) in [10]; 6.65% (active) in [11]; 2.45% (active) in [12]. In addition, the growth in [13] was 65.8%; in test [14], -9.8% (active); in test [15], 74.7%; in [16], 13.2%; in test [17] it was 3.25% (active); in test [18], -17.9% (active). The growth in [19] was 53.2%; in [20], -6.9% (active).
As for `COc1cc([C@@H]2c3cc4c(cc3[C@H](OC(C)=O)[C@H]3COC(=O)[C@@H]23)OCO4)cc(OC)c1OC`, the growth is 0.572% (active) in test [1]; 33.2% in test [2]; 36.3% in test [3]; 10.6% in [4]; -4.08% (active) in [5]; 27.2% in test [6]. In addition, the growth in test [7] is -34.7% (active); in test [8], 10.5%; in [9] it was 2.27% (active); in [10], -75.8% (active); in test [11], 3.27% (active); in test [12], 11.2%. Moreover, the growth was 57.1% in test [13]; 8.36% (active) in test [14]; 52% in [15]; 33% in [16]; -15.7% (active) in [17]; -33.4% (active) in test [18]. Moreover, the growth in test [19] is 49.2%.
`Nc1ccc(Cl)cc1`: the growth in test [1] was 99.3%; in [2], 92.1%; in test [3], 106%; in [4], 90.3%; in test [5], 109%; in test [6], 85.5%. Also, the growth in test [7] was 89.3%; in test [8], 78.7%; in test [9] it was 97.7%; in test [10], 95.9%; in test [11] it was 102%; in [12] it was 100%. Also, the growth in test [13] was 104%; in test [14] it was 104%; in [15], 105%; in [16] it was 104%; in test [17], 99.2%; in test [18] it was 96.6%. The growth in test [19] was 86.4%; in [20] it was 99.5%.
For the compound `CC1=C(CN)C2=C(C)C3(CC3)[C@@](C)(O)C(=O)C2=C1`, the growth in [1] is 68.2%; in [2], 91.8%; in [3], 91.6%; in test [4], 88.2%; in test [5], 66.1%; in test [6] it was 115%. Further, the growth in [7] was 87.9%; in test [8], 93.5%; in test [9], 99%; in [10], 85.1%; in [11] it was 48.5%; in test [12], 111%. Moreover, the growth in [13] was 96.2%; in [14], 95.2%; in test [15], 91.6%; in [16] it was 72.1%; in test [17] it was 78.9%; in test [18] it was 94.8%. For the same compound, in [19], the growth is 87.2%.
Regarding `NC(=O)c1c(Br)n(C2OC(CO)C(O)C2O)c2ncnc(N)c12` (centres undefined), the growth in test [1] was 9.8% (active); in test [2], 54.1%; in [3], 21.7%; in test [4], 12%; in [5], 11.8%; in [6], 3.71% (active). The growth is -18.7% (active) in test [7]; 12.9% in test [8]; 25.9% in [9]; -12.9% (active) in test [10]; 1.13% (active) in [11]; 1.67% (active) in test [12]. The growth in [13] was 13.2%; in test [14], 50.6%; in [15] it was -16.4% (active); in test [16] it was 20.1%; in test [17], 38.9%; in [18], 13.7%. Further, in test [19], the growth was -0.624% (active).
As to `O=C(CN1CCN(C(=O)c2ccco2)CC1)Nc1ccc(Cl)cc1C(=O)c1ccccc1Cl`, the growth in [1] is 85.3%; in [2], 95.1%; in test [3] it was 98.2%; in [4] it was 105%; in test [5] it was 104%; in test [6], 73.9%. In addition, the growth in test [7] was 67.7%; in test [8], 77.2%; in test [9] it was 95.8%; in test [10], 95.9%; in test [11] it was 111%; in test [12], 80.6%. In addition, the growth in test [13] is 104%; in [14] it was 49.2%; in test [15] it was -11.8% (active); in test [16], 90.7%; in test [17], 109%; in [18] it was 99.8%. For the same compound, in test [19], the growth was 86.2%.
In the case of `COc1ccc(-n2c(C)nc3cc(OC)c(OC)cc3c2=O)cc1OC`, the growth in test [1] was 101%; in [2], 99.1%; in [3], 97%; in test [4] it was 102%; in test [5] it was 106%; in test [6], 103%. For the same compound, the growth is 101% in test [7]; 98% in test [8]; 102% in test [9]; 99.5% in [10]; 105% in test [11]; 104% in test [12]. Besides, the growth in test [13] is 62.3%; in [14], 116%; in [15] it was 118%; in test [16] it was 97.2%; in test [17], 100%; in [18], 96.2%. The growth in test [19] is 102%.
